Measured values as given in publication PMC5540273 (PLoS ONE, 2017).

Columns and labels:
Conditions in all cases: concentration: 1 μM, replicates: in singlicate; n = 1
PAK3 = system: PAK3
PAK4 = system: PAK4
PAK6 = system: PAK6
PAK7 = system: PAK7
PCTK1 = system: T1, PCTK1
T1 construct: gene CDK16

PCTK2 = system: T2, PCTK2
T2 construct: gene CDK17

PCTK3 = system: T3, PCTK3
T3 construct: gene CDK18

PDGFRA = system: PDGFRA
PDGFRB = system: PDGFRB
PDPK1 = system: PDPK1
PFTAIRE2 = system: PFTAIRE2
PFTK1 = system: T4, PFTK1
T4 construct: gene CDK14

PHKG1 = system: PHKG1
PHKG2 = system: PHKG2
PIK3C2B = system: PIK3C2B
PIK3C2G = system: PIK3C2G
PIK3CA = system: PIK3CA
PIK3CB = system: PIK3CB
PIK3CD = system: PIK3CD
PIK3CG = system: PIK3CG
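Note: KINOMEscan kinase panel screen.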

Row | SMILES | %Inh (PAK3) | %Inh (PAK4) | %Inh (PAK6) | %Inh (PAK7) | %Inh (PCTK1) | %Inh (PCTK2) | %Inh (PCTK3) | %Inh (PDGFRA) | %Inh (PDGFRB) | %Inh (PDPK1) | %Inh (PFTAIRE2) | %Inh (PFTK1) | %Inh (PHKG1) | %Inh (PHKG2) | %Inh (PIK3C2B) | %Inh (PIK3C2G) | %Inh (PIK3CA) | %Inh (PIK3CB) | %Inh (PIK3CD) | %Inh (PIK3CG)
1 | COc1ccc(Nc2nccc(N3CCC(NC(=O)C(C)c4ccc(Cl)cc4)C3)n2)cc1 (stereo not shown) [GSK1379735] | 71% | 0% | 0% | 6% | 0% | 10% | 9% | 0% | 34% | 4% | 0% | 28% | 4% | 0% | 0% | 0% | 0% | 0% | 0% | 0%
2 | NS(=O)(=O)c1cccc(N/C=C2\C(=O)Nc3ccc(S(=O)(=O)Cc4c(Cl)cccc4Cl)cc32)c1 [GSK398099] | 0% | 0% | 5% | 4% | 6% | 0% | 21% | 0% | 20% | 0% | 26% | 5% | 0% | 0% | 4% | 0% | 16% | 0% | 0% | 41%
3 | Cc1ccccc1Cn1ccn2c(=O)cc(N3CCOCC3)nc12 [GSK2269905] | 0% | 0% | 0% | 0% | 1% | 0% | 0% | 0% | 13% | 0% | 0% | 12% | 0% | 0% | 0% | 0% | 0% | 99.9% | 57% | 0%
4 | Cc1ccccc1-c1cc(-c2c[nH]nc2-c2ccccn2)ccn1 [GW680061] | 0% | 0% | 0% | 0% | 2% | 7% | 20% | 0% | 41% | 0% | 0% | 0% | 0% | 0% | 0% | 0% | 0% | 0% | 4% | 0%
5 | Fc1ccc(-c2nc[nH]c2-c2ccncc2)cc1 [SB-217360] | 0% | 13% | 2% | 0% | 0% | 0% | 0% | 0% | 0% | 0% | 12% | 0% | 0% | 3% | 0% | 0% | 12% | 0% | 0% | 0%
6 | Cc1ccc(NC(=O)Nc2ccccc2F)cc1-c1ccc(C(=O)Nc2ccncc2)cc1 [GSK1398477] | 27% | 0% | 5% | 11% | 4% | 12% | 46% | 50% | 100% | 19% | 28% | 25% | 23% | 4% | 0% | 0% | 0% | 0% | 0% | 0%
7 | Cc1cnc(N)c(/C=C/c2cncc(C(=O)NCCc3ccc(Cl)cc3Cl)c2)c1.Cl [GSK190937] | 0% | 0% | 0% | 7% | 1% | 0% | 0% | 96.4% | 98.8% | 0% | 0% | 9% | 0% | 19% | 0% | 2% | 0% | 1% | 0% | 4%
8 | CC(=O)c1c(C)c2cnc(Nc3ccc(N4CCNCC4)cn3)nc2n(C2CCCC2)c1=O | 6% | 0% | 0% | 0% | 0% | 10% | 8% | 0% | 0% | 0% | 0% | 5% | 10% | 12% | 0% | 0% | 3% | 0% | 0% | 12%
9 | COc1ccc(Nc2nccc(N3CCC(NC(=O)c4cc5ccccc5s4)C3)n2)cc1 (stereo not shown) [GSK1379738] | 0% | 0% | 2% | 0% | 15% | 0% | 0% | 0% | 26% | 0% | 16% | 4% | 0% | 0% | 0% | 0% | 0% | 0% | 0% | 0%
10 | CCn1c(-c2ccccc2)nc2cnccc21 [SB-733416] | 14% | 0% | 0% | 0% | 4% | 0% | 0% | 0% | 16% | 0% | 0% | 27% | 0% | 0% | 0% | 0% | 0% | 0% | 13% | 0%
11 | O=C(Nc1n[nH]c2nc(-c3cccs3)c(Br)cc12)C1CC1 [SB-735297] | 0% | 0% | 3% | 0% | 28% | 40% | 6% | 0% | 43% | 0% | 18% | 14% | 0% | 0% | 0% | 0% | 0% | 22% | 0% | 10%
12 | Cc1c(Cn2c3ccccc3n3c(=O)cc(N4CCOCC4)nc23)cccc1C(F)(F)F [GSK2306394] | 23% | 0% | 0% | 0% | 0% | 0% | 5% | 11% | 25% | 0% | 14% | 21% | 12% | 18% | 9% | 3% | 1% | 98.4% | 52% | 0%
13 | CC[C@@H]1CO[C@H](C(=O)Nc2ccccc2)CN1c1cc(-c2ccc3c(N)n[nH]c3c2)nc(NC)n1 [GSK2376236] | 0% | 0% | 3% | 7% | 3% | 11% | 0% | 0% | 20% | 94.6% | 23% | 28% | 0% | 11% | 0% | 0% | 0% | 0% | 0% | 6%
14 | O=c1cc(N2CCOCC2)nc2n(Cc3ccccc3F)ccn12 [GSK2297428] | 24% | 0% | 0% | 9% | 0% | 0% | 0% | 0% | 8% | 0% | 0% | 23% | 0% | 0% | 2% | 0% | 6% | 94.5% | 32% | 24%
15 | CC(C)c1ccc(O)cc1Nc1ccnc2ccc(C(F)(F)F)cc12 [GW482059] | 0% | 0% | 0% | 0% | 2% | 0% | 0% | 3% | 10% | 18% | 1% | 0% | 0% | 0% | 0% | 15% | 0% | 0% | 25% | 0%
16 | CCCCc1nn2ncccc2c1-c1ccnc(NC2CC2)n1 [GW684374] | 0% | 0% | 0% | 0% | 7% | 0% | 15% | 0% | 68% | 0% | 13% | 18% | 0% | 0% | 0% | 0% | 0% | 0% | 0% | 0%

Row | SMILES | %Inh (PAK3) | %Inh (PAK4) | %Inh (PAK6) | %Inh (PAK7) | %Inh (PCTK1) | %Inh (PCTK2) | %Inh (PCTK3) | %Inh (PDGFRA) | %Inh (PDGFRB) | %Inh (PDPK1) | %Inh (PFTAIRE2) | %Inh (PFTK1) | %Inh (PHKG1) | %Inh (PHKG2) | %Inh (PIK3C2B) | %Inh (PIK3C2G) | %Inh (PIK3CA) | %Inh (PIK3CB) | %Inh (PIK3CD) | %Inh (PIK3CG)
17 | CS(=O)(=O)Cc1ccc(Nc2nccc(-c3c(-c4cccc(NC(=O)C5CCCCC5)c4)nn4ncccc34)n2)cc1 [GSK350559] | 0% | 13% | 19% | 2% | 20% | 0% | 12% | 53% | 93.9% | 1% | 0% | 18% | 4% | 9% | 0% | 27% | 12% | 4% | 0% | 4%
18 | CN1c2ccc(-c3ccc(C(N)=O)cc3)cc2-c2[nH]ncc2S1(=O)=O | 0% | 5% | 0% | 0% | 0% | 0% | 0% | 0% | 0% | 21% | 0% | 0% | 0% | 14% | 0% | 0% | 0% | 0% | 0% | 0%
19 | COC(=O)C(NC(=O)NC1CCN(c2ccnc(Nc3ccc(F)cc3)n2)C1)c1ccccc1 (stereo not shown) [GSK1379712] | 0% | 0% | 0% | 2% | 0% | 14% | 24% | 14% | 38% | 0% | 14% | 17% | 0% | 0% | 14% | 0% | 1% | 5% | 23% | 9%
20 | Cn1cnc2c(N)ncnc21 [SKF-97623] | 0% | 0% | 0% | 0% | 0% | 0% | 0% | 100% | 0% | 0% | 0% | 0% | 0% | 0% | 0% | 0% | 0% | 0% | 0% | 4%
21 | O=C(Nc1n[nH]c2cc(-c3ccsc3)ccc12)C1CC1 [SB-732932] | 0% | 22% | 7% | 0% | 13% | 31% | 8% | 57% | 80% | 0% | 13% | 5% | 21% | 0% | 14% | 0% | 3% | 8% | 0% | 6%
22 | CNc1cc(-c2ccc3c(N)n[nH]c3c2)nc(N)n1 [GSK2224810] | 0% | 0% | 0% | 17% | 0% | 16% | 0% | 0% | 44% | – | 0% | 18% | 0% | 18% | 0% | 0% | 0% | 9% | 1% | 5%
23 | Cc1nccc(-c2c(-c3ccc(F)cc3)ncn2CCCN2CCOCC2)n1.Cl [SB-282975] | 0% | 0% | 0% | 0% | 1% | 3% | 10% | 0% | 0% | 29% | 24% | 2% | 33% | 89% | 0% | 22% | 0% | 20% | 49% | 0%
24 | Cc1ccc(-c2nc(Nc3ccncc3)c3ccccc3n2)s1 [GSK189015] | 6% | 4% | 8% | 0% | 7% | 0% | 30% | 0% | 22% | 26% | 22% | 28% | 9% | 0% | 0% | 0% | 0% | 0% | 0% | 0%
25 | Cc1ccc(NC(=O)Nc2ccccc2)cc1-c1ccc(C(=O)Nc2ccncc2)cc1 [GSK1398471] | 11% | 0% | 0% | 1% | 4% | 0% | 21% | 49% | 100% | 26% | 25% | 27% | 0% | 2% | 27% | 0% | 29% | 0% | 0% | 14%
26 | CS(=O)(=O)CCNCc1nc(-c2ccc3ncnc(Nc4ccc5c(cnn5Cc5ccccc5)c4)c3c2)cs1.Cl.Cl [GW569716] | 22% | 0% | 0% | 0% | 0% | 0% | 16% | 0% | 10% | 0% | 0% | 6% | 0% | 0% | 53% | 0% | 0% | 0% | 1% | 0%
27 | CNC(=O)c1ccc(C)c(-n2c(C)cc(OCc3ccc(F)cc3F)c(Br)c2=O)c1 | 0% | 0% | 0% | 0% | 0% | 0% | 0% | 0% | 0% | 0% | 0% | 8% | 5% | 0% | 0% | 0% | 0% | 0% | 0% | 0%
28 | O=C1NC(=O)C(c2ccc(Cl)cc2)=C1Nc1ccc(O)cc1 [SB-340867] | 0% | 0% | 0% | 0% | 0% | 4% | 0% | 0% | 0% | 17% | 13% | 0% | 0% | 0% | 0% | 0% | 0% | 0% | 0% | 17%
29 | CC(=O)c1cccc(NC(=O)NC2CCN(c3ccnc(Nc4ccc(F)cc4)n3)C2)c1 (stereo not shown) [GSK1379710] | 0% | 0% | 0% | 20% | 8% | 19% | 24% | 10% | 43% | 0% | 26% | 14% | 0% | 1% | 0% | 0% | 0% | 0% | 24% | 7%
30 | COC(=O)c1cccc(NC(=O)NC2CCN(c3ccnc(Nc4ccc(F)cc4)n3)C2)c1 (stereo not shown) [GSK1379725] | 0% | 0% | 0% | 0% | 10% | 0% | 12% | 0% | 36% | 0% | 5% | 16% | 0% | 0% | 0% | 0% | 0% | 0% | 0% | 0%
31 | FC(F)(F)c1ccccc1-c1cc(-c2c[nH]nc2-c2ccccn2)ccn1 [GW679396] | 8% | 0% | 3% | 0% | 0% | 10% | 7% | 0% | 19% | 18% | 10% | 14% | 3% | 4% | 0% | 0% | 0% | 18% | 0% | 3%
